This passage reports binding signal results from article PMC12136788.

Positions count from the first letter of the chain named. Over roughly 24,000 sequences, “enrichment r” has its median near 0.99; the highest 2% begin near 3.7. This is one part of a sample in which the highest values are shown more often than they occur.

T1: UNK ZnF1-3 (human, UniProt Q9C0B0 31-174)
T1 sequence: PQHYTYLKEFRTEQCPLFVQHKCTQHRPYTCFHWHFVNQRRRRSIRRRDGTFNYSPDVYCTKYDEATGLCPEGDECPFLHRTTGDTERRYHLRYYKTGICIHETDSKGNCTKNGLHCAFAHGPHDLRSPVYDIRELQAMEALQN

B1: chr1:93299114:93299115:+_ENSG00000122406_ENST00000370321|hu_hu|motif|central (ssRNA)
RNA: GGGAGUUCUACAGUCCGACGAUCUUGUAUCACCAAGCGUUUCCGAGCAUAAUAAUCAGUUUUACCCUCUCGUCGUCUUCGGAAUUUCACUUGGUAUCUCUUAAAGUAGGCCUUAUUCUUAACAACUUUAACAAACCCCAUCCUCAACAGAGGAUUGAGCAUCA
B2: chr3:32335226:32335227:+_ENSMUSG00000027665_ENSMUST00000108243|mus_mus|motif|central (ssRNA)
RNA: GGGAGUUCUACAGUCCGACGAUCGGCCUCUCUGAACAGUUCAUGUUUGAUGGUGACGAGUGUGGCCUCACGGAGGCAUUCGGAAGUCACUAUCAUUCCAUUGGGGAGUAAACAUUCCACUAGGAUUCGUGGGGGCAUCAAGUGCAACAGAGGAUUGAGCAUCA
B3: chr7:54825262:54825263:-_ENSG00000132432_ENST00000352861|hu_hu|hu_hu_hu_mus_False|48_78 (ssRNA)
RNA: GGGAGUUCUACAGUCCGACGAUCCUGCCGGCUGGGCUCCACAAACUGCAUUACCUGCAUGACUGCCGUUGGAUGGCGGAUUGAGAGUGCCAGGGACCGUAGCUCAGGAGAGAACCGAGCCCAACGGAACCGGAAGCUGGCAACCAACAGAGGAUUGAGCAUCA
B4: 93048056_93048176_2666_3pUTR_ENSMUSG00000020964_ENSMUST00000021347|mouse|control|control (ssRNA)
RNA: GGGAGUUCUACAGUCCGACGAUCCACUGAGAGUUGUCAUUCCGUAUGGCACUGAAACAAACAUUCACUGCAGCUCUGCCGAGAGCCGCGCAUCCCUGAAAAGGAAGGCAGCAGGUUCUAAGCAGCUUCUGGGAUUCAACACGCCAACAGAGGAUUGAGCAUCA
B5: chrX:165757501:165757502:-_ENSMUSG00000031352_ENSMUST00000112115|mus_mus|FALSE|FALSE (ssRNA)
RNA: GGGAGUUCUACAGUCCGACGAUCAGCAGGAGAAGAUGCUGAGGCACCCAUGGCUGGAAUCACAGGGGUCACUCCCAAUCUAAAAUACCCAGCAAAACGGGAGGCAAGGAGCGGCGAAGGGCAGGAAGCCACCAGUGUUGCCUUCAACAGAGGAUUGAGCAUCA
B6: chr17:56552419:56552420:-_ENSMUSG00000013236_ENSMUST00000086828|mus_mus|mus_mus_mus_hu_False|48_88 (ssRNA)
RNA: GGGAGUUCUACAGUCCGACGAUCAAAAAAUACACUAUUUAAAAAAAAAAGAAAAAAACGGGAUACAGUUACACUGAGAGUUUUAAAAAAAAAUAAGAUUCUGGUCCCAGCCCAGUGUCCCCAGGCUGCAGAGCGGGGAGGAGCCAACAGAGGAUUGAGCAUCA
B7: chr17:56552419:56552420:-_ENSMUSG00000013236_ENSMUST00000086828|mus_mus|mus_mus_mus_hu_False|18_88 (ssRNA)
RNA: GGGAGUUCUACAGUCCGACGAUCAAAAAAUACACUAUUUAAAAAAAAAAGAAAAAAACGGGAUACAGUUACACUGAGAGUUUUAAAAGAAAGCUGGAUUCUGGUCCCAGCCCAGUGGCAGGCAGGGGCAGAGCGGGGAGGAGCCAACAGAGGAUUGAGCAUCA
B8: chr17:56552419:56552420:-_ENSMUSG00000013236_ENSMUST00000086828|mus_mus|mus_mus_mus_hu_False|88_98 (ssRNA)
RNA: B6 RNA with U38A, U39A, A88G, A92G, U93C, A94U, A95G
B9: chr17:56552419:56552420:-_ENSMUSG00000013236_ENSMUST00000086828|mus_mus|mus_mus_mus_hu_False|1_88 (ssRNA)
RNA: B6 RNA with A88G, A92G, U93C, A94U, A95G, A138C, G139A, C143G
B10: chr14:92628060:92628061:+_ENSG00000165934_ENST00000298875|hu_hu|motif|central (ssRNA)
RNA: GGGAGUUCUACAGUCCGACGAUCUUGACAUCAUGUCCUUUAUACAAUGGCAUAUUGUUCAUAUAAAAGGUCUCUUAUCCGGUAAAAAUCUUGACAAAGGCAGCCUUCUAAUCCAAUGCGUCCAGUUUCCGUUCUGCGGACUGCCAACAGAGGAUUGAGCAUCA
B11: chr17:32333828:32333829:-_ENSMUSG00000024002_ENSMUST00000121285|mus_mus|FALSE|FALSE (ssRNA)
RNA: GGGAGUUCUACAGUCCGACGAUCUACAGUACAGCCACAGUCACACACUACCCACAGCGCAGUGGGAGCCGCCGCUCACUGAGGAGACGAUCACACCAUUUGGAGAUAAGCAGUGCCACUGUGUCUGAGGAGAAGAGAGUUAAACAACAGAGGAUUGAGCAUCA
B12: chr17:88387627:88387628:+_ENSMUSG00000005370_ENSMUST00000005503|mus_hu|motif|central (ssRNA)
RNA: GGGAGUUCUACAGUCCGACGAUCAAAAUCAUCUCCAAAAAAAGUCUUCGUAAUGCAAGGAUGGCGUGAUCCUUUAAGCUCGGAGAAGGGGGGGGUAUCUUCCGGCAACAGAAUUACUGGGCGACACAUAGGACCAUCACCCCCCAACAGAGGAUUGAGCAUCA
B13: chr8:26941818:26941819:-_ENSMUSG00000031575_ENSMUST00000166078|mus_mus|FALSE|FALSE (ssRNA)
RNA: GGGAGUUCUACAGUCCGACGAUCACUAGCAGACACAGCACUGCUUUGUUUCUGGUUGUCAUAAGCAGGACCAAUAUUACUAAGAUCCUGAUCCAAAAGUCCAAACUUGGGGUAAUCUUCUUCUGGGUCUUUGCUUCCUGGGUCCAACAGAGGAUUGAGCAUCA
B14: chr1:163117127:163117128:-_ENSG00000143248_ENST00000313961|hu_mus|hu_hu_hu_mus_False|58_98 (ssRNA)
RNA: GGGAGUUCUACAGUCCGACGAUCUGCUACAAAGGAUGGAGGAAAUAUCACAGGGCAACUUUUGGAAGCCUGACCAGAUUACUACUUGAUUAGCUCCUUAUAAAAUUCAGAGCGCACAAAGCGGGGCAGAGAAUCCUUCUCCAUCAACAGAGGAUUGAGCAUCA
B15: chr18:90710673:90710674:+_ENSMUSG00000024614_ENSMUST00000025515|mus_mus|motif|central (ssRNA)
RNA: GGGAGUUCUACAGUCCGACGAUCACCUAAUAAAAAUUCUGAAAUUAGCUAAAAUGAAGGCAUCAAAAUUAACAAAUGAUCGGUAGUAAACAUUAUCACAAAAUACCCACUCUUAGACACGACUGCAUUCUGAUGAAAGAUGCGCAACAGAGGAUUGAGCAUCA

For the experiment, the target named is T1, UNK ZnF1-3. In words: nsRBNS (natural sequence RNA bind-n-seq); RBNS binding buffer (assumed for nsRBNS): 25 mM Tris pH 7.5, 150 mM KCl, 3 mM MgCl2, 0.01% Triton X-100, 500 ug/ml BSA, 20 U/ml SUPERase-In, 4 C; UNK is unkempt and MSI1 is Musashi-1; names of the RNAs are library labels; protein concentration not given here; high values mean tight binding.
B1 returned a binding signal of 0.572 enrichment R. As for B2, the figure is 1.05 enrichment R.

As for B3, the binding signal was determined as 1.55 enrichment R. Next, B4: 0.952 enrichment R; B5: 1.75 enrichment R; B6: 16.3 enrichment R.

In turn, B7 registered a binding signal of 9.03 enrichment R. The molecule B8 displayed a binding signal of 16 enrichment R. Regarding B9, the binding signal is 7.19 enrichment R.

Take B10: the binding signal was found to be 0.899 enrichment R.

As for B11, the binding signal was determined as 1.36 enrichment R. Take B12: the binding signal is 1.58 enrichment R. As for B13, the figure is 0.761 enrichment R; as for B14, 1.55 enrichment R.

In turn, B15 yielded a binding signal of 1.85 enrichment R.
